Reference: PubChem BioAssay AID1347428 (National Center for Advancing Translational Sciences (NCATS), 2020)
The whole screen tested about 91,000 compounds, of which about 290 (0.32%) were called active. Inconclusive results (about 7%) are left out. Calls come from the whole dose curve; as a rule, active = well fitted inhibition curve with a large enough effect; inconclusive = small, poorly fitted or top-dose-only effect; inactive = no such curve, though single readings can be large or run the other way. The entries come from a sample that favours actives as a whole. Where a call stands in place of a potency, no number is given.

Biological target: Single-stranded DNA cytosine deaminase (Homo sapiens) (UniProt Q9GZX7)
Sequence (Q9GZX7 whole entry, looked up): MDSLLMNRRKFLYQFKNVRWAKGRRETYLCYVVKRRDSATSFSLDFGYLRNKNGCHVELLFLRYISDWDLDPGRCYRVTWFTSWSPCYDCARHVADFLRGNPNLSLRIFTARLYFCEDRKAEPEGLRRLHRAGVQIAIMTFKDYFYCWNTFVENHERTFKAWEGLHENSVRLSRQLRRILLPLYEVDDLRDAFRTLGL
Assay: Primary qHTS assay for inhibitors of Activation Induced Cytidine Deaminase (AID): AID signal; note: nearly all actives have a fitted effect of over 25% in size
Details: AID deamination FRET fluorescence, UDG-coupled, 4 h; series mostly up to 115 µM
Description: Assay Provider (PI) Patricia Gearhart Ph.D.
National Institute on Aging
National Institute of Health (NIH), Bethesda, MD
Assay Provider (PI) Rahul Kohli Ph.D.
Perelman School of Medicine
University of Pennsylvania, Philadelphia, PA
Activation-Induced Deaminase (AID) is a cytosine deaminase which converts cytosine into uracil within stretches of ssDNA. The presence of uracil in DNA initiates a cascade of mutagenic DNA repair to introduce point mutations and DNA double strand breaks. Specific targeting of AID to the immunoglobulin heavy chain loci (Igh) promotes mutagenesis in the antibody variable region for somatic hypermutation (SHM) or switch regions leading to class switch recombination (CSR). However, AID also plays a role in accumulating unnecessary mutations across the genome. Mis-targeting of AID results in the initiation of tumor development and leads to greater drug resistance among cancer cells when continually expressed. To identify an AID inhibitor, a small molecule library will be screened in collaboration with NCATS core facility at NIH. To confirm biological function, inhibitors will be examined in an in vitro murine B-cell activation assay and subsequent secondary validation screens. Top molecules will be further screened to identify inhibitory efficacy against a wild type primary splenocytes assay. Using these approaches, we hope to identify a small molecule with great efficacy and low toxicity for use as a molecular probe to further characterize AID's intricacies, or even as a therapeutic.
A FRET based analysis of cytosine deamination, was developed to identify potential inhibitors of AID catalytic activity. This screen has two signal output, Read 1 evaluates the AID inhibition response. The second readout (Read 2) evaluates UDG response and is uses as a counterscreen to exclude false positive inhibitors. Inhibition in AID and inactivity in the UDG signal is the desired outcome for this assay.
SEQUENCE No. (e.g., 1, 2, 3, etc.); […] (e.g., Cells, Incubation, Reagent, etc.); VALUE; DESCRIPTION
1a; Reagent; 3 uL; [4/3x] 1 uM AID/2.67 U/mL UDG
1b; Reagent; 3 uL; 2 U/mL UDG
1c; Reagent; 3 uL; 1 uM AID
2a; Compound; 46 nL; Follow-up plates (0.64 uM - 10 mM)
2b; Control; 46 nL; ATA ([…] - 10 mM)
3; Time; 10 min; incubation at room temperature
5; Time; 4 hr; incubation at room temperature
6; Reagent; 4 uL; [2x] 250 mM NaOH
7; Time; 15 sec; centrifuge at 1000 rpm
8; Time; 30 min; incubation at room temperature
9a; Detection; fluorescence (Read 1: AID); EnVision (PerkinElmer) plate reader, 540 excitation and 590 emission filters
9b; Detection; fluorescence (Read 2: UDG); EnVision (PerkinElmer) plate reader, 560 excitation and 665 emission filters
NOTES (numbers refer to sequence above)
1a; Reagents were dispensed in a medium-binding black solid-bottom Greiner plates (789176F) using a BioRptr liquid dispenser. Dispense 3 uL of [4/3x] 1 uM AID (provided by Kohli lab) and [4/3x] 2 U/mL UDG (NEB M0280L) into columns 1, 2, 5 to 48.
1b; Dispense 3 uL of [4/3x] 2 U/mL UDG into column 3.
1c; Dispense 3 uL of [4/3x] 1 uM AID into column 4.
2a; Compound (7-points [uM] (0.64; 3.2; 16; 80; 400; 2,000; 10,000; 20,000) double pin-transferred (Dip Factor = 2) using the Kalypsys (Wako USA) pintool equipped with a 1536 pinhead for a final concentration range of 7.32 nM - 114 uM.
2b; 10 mM Aurintricarboxylic Acid (Sigma A1895) (ATA, 8-point, n = 2, 1:2.5 dilution in column 2) double pin-transferred (Dip Factor = 2) using the Kalypsys (Wako USA) pintool equipped with a 1536 pinhead for a [final] range of 186 nM - 114 uM.
3; Room temperature incubation.
4; Dispense 1 uL of substrate mixture from the Kohli lab [4x] […] DJC20 and [4x] 250 nM DJC23 into columns 1 to 48 .
5; Room temperature incubation.
6; Dispense 4 uL of substrate mixture [2x] 250 mM NaOH into columns 1 to 48.
7; Centrifugation step to remove bubbles.
8; Room temperature incubation
9a; Fluorescence signal (column label AID) was read using the EnVision plate reader. […]
Potency is the fitted concentration of half-maximal effect.

Row | SMILES | Potency
1 | CN(CCOC(=O)c1cccs1)Cc1ccccc1 | inactive
2 | N#C/C(=C/c1cccc([N+](=O)[O-])c1)c1ccc(C(F)(F)F)cn1 | inactive
3 | COc1ccc(-c2nnc(SCCOc3ccc(Cl)cc3Cl)n2C(C)C)cc1 | inactive
4 | Cc1cc(C(C)(C)C)cc(C)c1CS(=O)Cc1ccc(F)cc1 (stereo not given) | inactive
5 | C[N+](C)(CCCCCC[N+](C)(C)CCCN1C(=O)c2cccc3cccc(c23)C1=O)CCCN1C(=O)c2cccc3cccc(c23)C1=O | 4.47 µM (active)
6 | COC(=O)COc1cccc(C(=O)Nc2ccc(-c3nc4ccccc4o3)cc2)c1 | inactive
7 | O=C(CCC1CCCC1)NCc1ccncc1 | inactive
8 | CCOc1ccccc1C(=O)NCc1ccc2c(c1)CCN2C(=O)c1ccc(F)cc1 | inactive
9 | Cc1ccc(OCCSc2nnc(COc3ccccc3Cl)n2C)cc1 | inactive
10 | CC(C)c1ccc(NC(=O)CSc2nc3ncc(Cl)cc3[nH]2)cc1 | inactive
11 | Cc1ccc2[nH]c(=S)nc(-c3ccccc3)c2c1 | inactive
12 | c1ccc2cc(OCCSc3ccc4ccccc4n3)ccc2c1 | inactive
13 | CC(C)NC(=O)C1CCC(Cn2c(=O)c3sccc3n(Cc3ccc(F)cc3)c2=O)CC1 (stereo not given) | inactive
14 | Cc1cc2nc(CSc3nc4ccc(NC(=O)CCC5CCCC5)cc4s3)cc(=O)n2o1 | inactive
15 | Cc1nn(C)c2c(=O)n(CC(=O)NCc3ccccc3)ccc12 | inactive
16 | COc1ccc(-c2cc(COC(=O)Cc3cccc(F)c3)on2)cc1 | inactive
17 | CCCCc1c(C)nc2c(Cl)cccc2c1Cl | inactive
18 | Cc1cc(-c2noc(COc3ccc(I)cc3)n2)c2ccccc2n1 | inactive
19 | CCOC(=O)C1=C(CN(CCOC)Cc2ccco2)NC(=O)NC1c1cccc(OC)c1OC (stereo not given) | inactive
20 | COC(=O)Cc1c(C)c2ccc(OCc3ccc(F)cc3)cc2oc1=O | inactive
21 | COc1ccc(S(=O)(=O)N2CCc3c(c(-c4nnc(SC)n4C)nn3C)C2)cc1 | inactive
22 | COc1ccccc1-c1cc(=O)c2cc(C)ccc2o1 | inactive

Row | SMILES | Potency
23 | Cc1nn(-c2ncnc3nc[nH]c23)c2c1C(c1cccc(F)c1)CC(=O)N2 (stereo not given) | inactive
24 | COc1cc(F)ccc1NC(=O)Cc1nn(C)c(=O)c2ccccc12 | inactive
25 | O=Cc1cccc(Br)c1O | inactive
26 | CCc1nc2ccccc2c(NC(=O)CN(CC)CC)c1C | inactive
27 | COc1ccc(NC(=O)Cn2cc(C(=O)c3ccncc3)c(=O)c3cc(C)ccc32)cc1Cl | inactive
28 | CCOc1ccc(C(=O)CCC(=O)OCC(=O)c2ccc3c(c2)OCCO3)cc1 | inactive
29 | O=C(N/N=C/c1ccccc1OCCOc1ccc([N+](=O)[O-])cc1)Nc1ccccc1 | inactive
30 | COc1ccc(Cn2cc(C(=O)c3ccc(C)cc3)c(=O)c3cc(OC)c(OC)cc32)cc1 | 44.7 µM (active)
31 | COc1ccc(CC(=O)N2CC(=O)Nc3ccc(Br)cc3C2c2ccc(F)cc2)cc1OC (stereo not given) | inactive
32 | Cc1ccc(-n2c(=O)c3sccc3n(CC(=O)N3CCCCC3C)c2=O)cc1C (stereo not given) | inactive
33 | CCNCc1ccccc1C(F)(F)F | inactive
34 | CCCCCCCCc1cnc(-c2ccc(O)cc2)nc1 | inactive
35 | CCCn1c2ccccc2c2cnn(CC(=O)N(CC)c3cc(C)ccc3C)c(=O)c21 | 35.5 µM (active)
36 | CCc1ccc(CCC(=O)NC)cc1 | inactive
37 | C=CCn1c(NCCCOCC)nc2c1c(=O)[nH]c(=O)n2C | inactive
38 | CCCCCOC(=O)CSc1nc2c(c(=O)[nH]c(=O)n2C)n1CCC | inactive
39 | COc1cccc(CN(C)S(=O)(=O)c2cnn(C)c2)c1OC | inactive
40 | CCOc1ccc(NC(=O)Cn2cc(C(=O)c3ccc(C)cc3)c(=O)c3cc4c(cc32)OCCO4)cc1 | inactive
41 | CCCc1cc(=O)oc2cc(OS(=O)(=O)c3cccc(C#N)c3)ccc12 | inactive
42 | C(=C\c1ccccc1)/CNC1CC1 | inactive
43 | COC(=O)c1ccc(NC(=O)c2noc3c2COc2ccc(C)cc2-3)cc1 | inactive
44 | O=C(CSc1ccc2c(c1)OCCO2)Nc1ccc2c(c1)OCCO2 | inactive

Row | SMILES | Potency
45 | CCCCOc1ccc(C(=O)N2CC(=O)Nc3ccc(Br)cc3C2c2ccc(F)cc2)cc1 (stereo not given) | 35.5 µM (active)
46 | Cc1ccc(NC(=O)CCc2nc3cc(Cl)ccc3n(CC(C)C)c2=O)cc1 | inactive
47 | O=C(O)CC(NC(=O)Cc1cccc(F)c1)c1ccc(F)cc1 (stereo not given) | inactive
48 | C=CCn1c(SCC(=O)Nc2ccccc2)nc2c1c(=O)n(C)c(=O)n2C | inactive
49 | O=C1CCCc2nccc(-c3ccc(Cl)cc3)c21 | inactive
50 | Cc1ccc(S(=O)(=O)NC(C)c2cccs2)cc1 (stereo not given) | inactive
51 | Cc1ccc(-c2cc3ccccc3n2C)cc1 | inactive
52 | CCC(=O)c1ccc(C2CCCCC2)cc1 | inactive
53 | O=C(NC/C(=N/NC(=O)c1cccnc1)c1ccccc1)c1ccccc1 | inactive
54 | Cc1cn[nH]c1C#N | inactive
55 | CCCCNC(=O)Nc1ccccc1CC(N)=O | inactive
56 | Cc1cc(NC(=O)c2ccc(F)cc2F)n(CCC#N)n1 | inactive
57 | CC(=O)c1ccc(NC(=O)NCCCN(C)CC(F)(F)F)cc1 | inactive
58 | N#Cc1ncn(CCC(=O)Nc2ccc(F)c(F)c2)n1 | 14.1 µM (active)
59 | O=C(OCC(=O)C12CC3CC(CC(C3)C1)C2)c1ccccc1Cl | inactive
60 | CCN(C(=O)C1CCN(c2nc3ccccc3o2)CC1)c1ccc(F)c(F)c1 | inactive
61 | COc1cc(C2CC(=O)Nc3nc(-c4ccccc4)[nH]c(=O)c32)ccc1OCc1ccc(F)cc1 (stereo not given) | inactive
62 | Cc1ccc(Nc2c3c(nc4ccccc24)CCC3)cc1 | inactive
63 | Cc1ccc(C)c(C(C)NC(=S)NCc2ccc(Cl)cc2)c1 (stereo not given) | inactive
64 | CCOC(=O)c1ccc(NC(=O)CCn2cnnn2)cc1 | inactive
65 | Cc1n[nH]c(=O)c2c(NC(=O)CSc3nnc(C4CC4)n3Cc3ccccc3)oc(C)c12 | inactive
